Measured values from PubChem BioAssay (Tox21).
Where “and” joins values, the source holds several entries; their conditions need not be identical. Equal entries are not always repeated. Inconclusive results are not listed. Where a call stands in place of a potency, no number is given. More than one record can exist for a structure, and the calls need not agree. Calls of active or inactive are those of the source. Unless noted, the call rests on the fitted dose curve; in most records, active means well fitted curve in the direction sought with a large enough effect in the repeat runs; inconclusive means weak or mixed curves; inactive means no such curve, though single readings can be large; an effect the other way counts as inactive or inconclusive.

Legend:
[1] = qHTS assay to identify small molecule antagonists of the sonic hedgehog signaling (Shh) pathway (AID 1259369; calls by dose curve; further: nearly all actives have a fitted effect of over 45% in size; further: potency means the concentration at half of the fitted maximal effect)
How it was run: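 NIH/3T3-derived 3T3Gli1-Luc cells with stably integrated Gli1-Luc reporter were preincubated 4hr at 37 C, then given compounds in DMSO plus Shh conditioned medium and incubated 24hr. Firefly luciferase luminescence read after 30min reagent at room temperature.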

[2] = biological target: Estrogen receptor beta (Homo sapiens) (UniProt Q92731); assay: qHTS assay to identify small molecule agonists of the estrogen receptor beta (ER-beta) signaling pathway (AID 1259377; active means well fitted activation curve with a large enough effect in the signal ratio in the repeat runs, not every such curve was filed as active; the % refers to the signal ratio)
How it was run: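 A UAS-controlled beta-lactamase reporter in ER-beta-UAS-bla HEK293T cells reports receptor activation. Compounds act for 16 hr at 37C in 2% charcoal-stripped serum, and a FRET substrate is read by fluorescence after 2 hours.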

[3] = qHTS assay to identify small molecule agonists of the androgen receptor (AR) signaling pathway in the presence of an antagonist - cell viability counter screen (AID 1259379); further: nearly all actives have a fitted effect of over 25% in size; further: potency means the concentration at half of the fitted maximal effect
How it was run: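 MDA-kb2 human breast carcinoma cells (stable MMTV-luciferase, AR/GR responsive) were seeded 3,000 cells/well, pre-incubated 5 hr at 37C without CO2, then given 3.0uM nilutamide and compounds at 15 concentrations for 16 hr. Viability was read by CellTiter-Fluor fluorescence.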

[4] = qHTS assay to identify small molecule agonists of the estrogen receptor beta (ER-beta) signaling pathway - cell viability counter screen (AID 1259380); further: nearly all actives have a fitted effect of over 30% in size; further: potency means the concentration at half of the fitted maximal effect
How it was run: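 ER-beta-UAS-bla HEK293T cells in medium with 2% charcoal-stripped FBS were preincubated 6 hr at 37C, dosed with compound in DMSO for 16 hr, then after the bla read, CellTiter-Glo was added for 30 min at room temperature; luminescence recorded.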

[5] = biological target: Androgen receptor (Homo sapiens) (UniProt P10275); assay: qHTS assay to identify small molecule agonists of the androgen receptor (AR) signaling pathway in the presence of an antagonist (AID 1259381; calls by dose curve; further: nearly all actives have a fitted effect of over 15% in size)
How it was run: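 MDA-kb2 human breast carcinoma cells carrying an MMTV-luciferase reporter (AR- and GR-responsive) were treated with compounds at 15 concentrations plus 3.0uM final nilutamide for 16hr at 37C without CO2; luminescence was read after ONE-Glo addition.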

[6] = qHTS assay to identify small molecule antagonists of the estrogen receptor beta (ER-beta) signaling pathway - cell viability counter screen (AID 1259382); further: nearly all actives have a fitted effect of over 55% in size; further: potency means the concentration at half of the fitted maximal effect
How it was run: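 ER-beta-UAS-bla HEK293T cells (2,000/well, 2% charcoal-stripped FBS) were pre-incubated 6 hr at 37C, then given compound plus 1nM final 17-beta-estradiol for 16 hr. Viability was read in the same wells by CellTiter-Glo luminescence after 30 min at room temperature.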

[7] = qHTS assay to identify small molecule agonists or antagonists of the thyroid stimulating hormone receptor (TSHR) signaling pathway - wild type cell line counter screen (AID 1259384; calls by dose curve)
How it was run: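 Wild-type Hek293 cells, 800/well, 18 h at 37C, then compound with Ro20-1724 for 30 min RT. cAMP by HTRF (cAMP-d2/anti-cAMP cryptate), 1 h RT, fluorescence read. 15 concentrations, triplicates.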

[8] = biological target: Thyrotropin receptor (Homo sapiens) (UniProt P16473); assay: qHTS assay to identify small molecule antagonists of the thyroid stimulating hormone receptor (TSHR) signaling pathway (AID 1259385; calls by dose curve; further: nearly all actives have a fitted effect of over 20% in size; further: potency means the concentration at half of the fitted maximal effect)
How it was run: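 TSHR-HEK293 cells (800/well) plated 18 h, then compounds with Ro20-1724 and TSH at 1.5 ng/mL final, 30 min at room temperature. cAMP quantified by HTRF (cAMP-d2/anti-cAMP-cryptate, 1 h); 15 concentrations in triplicate.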

[9] = qHTS assay to identify small molecule agonists of the estrogen receptor alpha (ER-alpha) signaling pathway in the presence of an antagonist - cell viability counter screen (AID 1259386);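 further: cells exposed to compounds for 22 h at 37 °C before the viability read; nearly all actives have a fitted effect of over 30% in size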; further: potency means the concentration at half of the fitted maximal effect
How it was run: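 VM7Luc4E2 cells (endogenous full-length ER-alpha, 4×ERE-luciferase) were held 5 days in phenol red-free medium with 10% charcoal-stripped FBS, plated, then given 10.0nM ICI-182,780 and compounds at 15 concentrations for 22hr at 37C; viability read by CellTiter-Fluor fluorescence.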

[10] = qHTS assay to identify small molecule antagonists of the progesterone receptor (PR) signaling pathway - cell viability counter screen (AID 1346798); further: nearly all actives have a fitted effect of over 50% in size; further: potency means the concentration at half of the fitted maximal effect
How it was run: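 Same-well multiplex: after 16 hr at 37C with compound and R5020 stimulation, HEK293T cells carrying a UAS-bla reporter received LiveBLAzer substrate (2 hr RT), then CellTiter-Glo (30 min RT) for luminescent viability.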

[11] = qHTS assay to identify small molecule antagonists of the TGF-beta/Smad signaling pathway - cell viability counter screen (AID 1346824); further: nearly all actives have a fitted effect of over 50% in size
How it was run: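 SBE-bla HEK 293T cells, incubated overnight, then compound plus 0.25 ng/mL TGF-beta1 (stock added) for 5 hr at 37 C. Viability was read in the same wells by CellTiter-Glo luminescence after 30 min at room temperature.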

[12] = qHTS assay to identify small molecule agonists of the TGF-beta/Smad signaling pathway (AID 1346859; active means well fitted activation curve with a large enough effect in the signal ratio in the repeat runs, not every such curve was filed as active; the % refers to the signal ratio; further: series mostly up to about 77 µM)
How it was run: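 Smad-responsive beta-lactamase reporter cells (HEK 293T) received compounds from DMSO stocks after overnight attachment, were incubated 5 hr, then treated 2 hr with FRET substrate before dual-emission fluorescence measurement (405 nm excitation).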

[13] = biological target: Thyrotropin-releasing hormone receptor (Homo sapiens) (UniProt P34981); assay: qHTS assay to identify small molecule antagonists of the thyrotropin-releasing hormone receptor (TRHR) signaling pathway (AID 1346877; active means well fitted inhibition curve with a large enough effect in the repeat runs, not every such curve was filed as active; further: potency means the concentration at half of the fitted maximal effect)
How it was run: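 TRHR-expressing HEK293 cells were seeded, cultured 18 h at 37 °C, then loaded with calcium dye for 2 h. Compounds were pre-incubated 5 min at room temperature before 1 nM TRH (final) was added, and kinetic fluorescence was recorded for 3 min.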

[14] = biological target: Thyrotropin-releasing hormone receptor (Homo sapiens) (UniProt P34981); assay: qHTS assay to identify small molecule agonists of the thyrotropin-releasing hormone receptor (TRHR) signaling pathway (AID 1346891; calls by dose curve; further: potency means the concentration at half of the fitted maximal effect; on activation: series mostly up to about 58 µM)
How it was run: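 Agonist-mode calcium mobilisation screen: TRHR-transfected HEK293 cells cultured overnight (18 h), dye-loaded for 2 h at 37 °C, exposed to compounds, and monitored by fluorescence for 3 min.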

[15] = biological target: Estrogen receptor beta (Homo sapiens) (UniProt Q92731); assay: qHTS assay to identify small molecule antagonists of the estrogen receptor beta (ER-beta) signaling pathway (AID 1259378; active means well fitted inhibition curve with a large enough effect in the signal ratio in the repeat runs, not every such curve was filed as active; the % refers to the signal ratio; further: potency means the concentration at half of the fitted maximal effect)
How it was run: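 ER-beta-UAS-bla HEK293T cells in 2% charcoal-stripped FBS medium treated with compound plus 1nM final 17-beta-estradiol for 16 hr at 37C. Beta-lactamase reporter read by FRET substrate fluorescence after 2 hours at room temperature.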

[16] = biological target: Progesterone receptor (Homo sapiens) (UniProt P06401); assay: qHTS assay to identify small molecule agonists of the progesterone receptor (PR) signaling pathway (AID 1346784; calls by dose curve; further: nearly all actives have a fitted effect of over 30% in size)
How it was run: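 Agonist mode, quantitative HTS format in a HEK 293T line expressing a UAS-controlled beta-lactamase reporter; 16 hr compound exposure at 37C in 2% charcoal-stripped FBS, then LiveBLAzer B/G FRET fluorescence.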

[17] = qHTS assay to identify small molecule agonists of the progesterone receptor (PR) signaling pathway - cell viability counter screen (AID 1346799; calls by dose curve; further: nearly all actives have a fitted effect of over 45% in size; further: potency means the concentration at half of the fitted maximal effect)
How it was run: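 Counter screen for cytotoxicity: compound-treated PR-UAS-bla HEK293T cells (16 hr, 37C, 5% CO2) were assayed with CellTiter-Glo, luminescence measured after 30 min at room temperature.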

[18] = qHTS assay to identify small molecule agonists of the TGF-beta/Smad signaling pathway - cell viability counter screen (AID 1346829); further: top concentration of the series differs between compounds; nearly all actives have a fitted effect of over 45% in size
How it was run: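 SBE-bla HEK 293T cells plated overnight, compound exposure 5 hr at 37 C. Viability read in the same wells by CellTiter-Glo luminescence after 30 min at room temperature, following the beta-lactamase read.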

[19] = biological target: Estrogen receptor (Homo sapiens) (UniProt P03372); assay: qHTS assay to identify small molecule agonists of the estrogen receptor alpha (ER-alpha) signaling pathway in the presence of an antagonist (AID 1259383; calls by dose curve; further: top concentration of the series differs between compounds; nearly all actives have a fitted effect of over 15% in size)
How it was run: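 VM7Luc4E2 cells (endogenous full-length ER-alpha, 4×ERE-luciferase) were precultured 5 days in phenol red-free medium with 10% charcoal-stripped FBS, given 10.0nM ICI-182,780 (final), then treated with compounds at 15 concentrations for 22hr at 37C; luminescence read with ONE-Glo.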

[20] = biological target: Progesterone receptor (Homo sapiens) (UniProt P06401); assay: qHTS assay to identify small molecule antagonists of the progesterone receptor (PR) signaling pathway (AID 1346795; active means well fitted inhibition curve with a large enough effect in the signal ratio in the repeat runs, not every such curve was filed as active; the % refers to the signal ratio)
How it was run: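 HEK293T PR-UAS-bla reporter cells in charcoal-stripped serum (2%) received compound after a 6 hr settling period, followed by R5020 agonist at 1 nM final; 16 hr incubation preceded the FRET substrate step and fluorescence measurement.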

Sequence of Estrogen receptor beta (Homo sapiens) (Q92731 whole entry, looked up): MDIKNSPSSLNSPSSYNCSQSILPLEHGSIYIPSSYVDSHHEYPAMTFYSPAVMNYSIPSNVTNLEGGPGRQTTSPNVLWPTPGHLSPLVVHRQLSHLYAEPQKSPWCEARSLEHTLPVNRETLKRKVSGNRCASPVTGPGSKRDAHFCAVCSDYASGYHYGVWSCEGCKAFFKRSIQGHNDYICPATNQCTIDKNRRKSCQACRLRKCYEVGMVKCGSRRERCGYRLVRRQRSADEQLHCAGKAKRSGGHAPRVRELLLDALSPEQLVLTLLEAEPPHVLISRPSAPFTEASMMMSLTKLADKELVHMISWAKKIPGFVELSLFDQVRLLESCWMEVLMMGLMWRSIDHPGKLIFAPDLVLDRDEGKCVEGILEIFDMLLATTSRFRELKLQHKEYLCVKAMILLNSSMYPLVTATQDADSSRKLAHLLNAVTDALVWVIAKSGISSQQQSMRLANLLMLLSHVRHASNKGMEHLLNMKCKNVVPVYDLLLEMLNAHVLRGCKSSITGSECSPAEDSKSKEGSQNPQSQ
Sequence of Progesterone receptor (Homo sapiens) (P06401 whole entry, looked up): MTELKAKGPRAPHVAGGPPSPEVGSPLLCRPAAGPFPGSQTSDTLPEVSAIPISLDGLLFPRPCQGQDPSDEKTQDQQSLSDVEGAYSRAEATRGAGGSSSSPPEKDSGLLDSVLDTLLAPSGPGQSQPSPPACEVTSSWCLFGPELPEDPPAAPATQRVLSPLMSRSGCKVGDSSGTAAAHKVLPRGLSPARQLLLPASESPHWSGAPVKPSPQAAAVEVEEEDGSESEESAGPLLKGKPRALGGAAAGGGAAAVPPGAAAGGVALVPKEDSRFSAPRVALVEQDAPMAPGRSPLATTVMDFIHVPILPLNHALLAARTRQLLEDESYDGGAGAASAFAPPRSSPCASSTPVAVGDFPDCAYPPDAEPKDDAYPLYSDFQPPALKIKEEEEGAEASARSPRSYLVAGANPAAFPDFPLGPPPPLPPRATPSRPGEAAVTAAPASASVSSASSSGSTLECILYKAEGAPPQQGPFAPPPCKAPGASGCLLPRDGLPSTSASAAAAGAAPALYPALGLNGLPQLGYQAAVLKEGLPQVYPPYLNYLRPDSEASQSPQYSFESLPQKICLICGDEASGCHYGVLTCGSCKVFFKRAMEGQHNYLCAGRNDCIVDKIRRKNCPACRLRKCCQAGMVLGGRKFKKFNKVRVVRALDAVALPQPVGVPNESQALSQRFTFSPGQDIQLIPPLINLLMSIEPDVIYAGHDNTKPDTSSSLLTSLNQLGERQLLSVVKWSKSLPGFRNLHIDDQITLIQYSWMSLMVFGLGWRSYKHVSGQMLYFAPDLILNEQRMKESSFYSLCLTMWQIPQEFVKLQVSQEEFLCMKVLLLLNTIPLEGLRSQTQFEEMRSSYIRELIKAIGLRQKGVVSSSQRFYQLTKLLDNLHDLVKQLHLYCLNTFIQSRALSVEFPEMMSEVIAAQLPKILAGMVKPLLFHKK
Sequence of Thyrotropin receptor (Homo sapiens) (P16473 whole entry, looked up): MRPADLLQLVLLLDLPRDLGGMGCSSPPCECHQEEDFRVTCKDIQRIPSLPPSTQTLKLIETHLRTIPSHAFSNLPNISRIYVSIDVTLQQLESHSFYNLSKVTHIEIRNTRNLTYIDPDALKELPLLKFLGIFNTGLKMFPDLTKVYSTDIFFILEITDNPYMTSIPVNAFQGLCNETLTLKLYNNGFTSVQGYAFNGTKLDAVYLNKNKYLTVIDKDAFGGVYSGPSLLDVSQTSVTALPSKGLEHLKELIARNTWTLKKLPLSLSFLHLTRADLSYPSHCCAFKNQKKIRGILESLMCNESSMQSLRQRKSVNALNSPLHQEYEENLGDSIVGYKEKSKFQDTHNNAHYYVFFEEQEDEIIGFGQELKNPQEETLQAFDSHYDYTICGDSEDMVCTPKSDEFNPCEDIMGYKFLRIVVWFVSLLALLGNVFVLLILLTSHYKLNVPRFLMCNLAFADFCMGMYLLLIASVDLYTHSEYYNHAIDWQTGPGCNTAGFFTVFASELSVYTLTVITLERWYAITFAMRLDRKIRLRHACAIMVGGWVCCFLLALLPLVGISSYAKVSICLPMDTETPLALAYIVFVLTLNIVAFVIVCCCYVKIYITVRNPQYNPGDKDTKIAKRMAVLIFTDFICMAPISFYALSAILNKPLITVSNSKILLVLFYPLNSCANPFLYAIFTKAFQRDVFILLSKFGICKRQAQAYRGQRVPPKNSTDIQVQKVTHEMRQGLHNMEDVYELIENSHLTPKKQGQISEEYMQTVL
Sequence of Estrogen receptor (Homo sapiens) (P03372 whole entry, looked up): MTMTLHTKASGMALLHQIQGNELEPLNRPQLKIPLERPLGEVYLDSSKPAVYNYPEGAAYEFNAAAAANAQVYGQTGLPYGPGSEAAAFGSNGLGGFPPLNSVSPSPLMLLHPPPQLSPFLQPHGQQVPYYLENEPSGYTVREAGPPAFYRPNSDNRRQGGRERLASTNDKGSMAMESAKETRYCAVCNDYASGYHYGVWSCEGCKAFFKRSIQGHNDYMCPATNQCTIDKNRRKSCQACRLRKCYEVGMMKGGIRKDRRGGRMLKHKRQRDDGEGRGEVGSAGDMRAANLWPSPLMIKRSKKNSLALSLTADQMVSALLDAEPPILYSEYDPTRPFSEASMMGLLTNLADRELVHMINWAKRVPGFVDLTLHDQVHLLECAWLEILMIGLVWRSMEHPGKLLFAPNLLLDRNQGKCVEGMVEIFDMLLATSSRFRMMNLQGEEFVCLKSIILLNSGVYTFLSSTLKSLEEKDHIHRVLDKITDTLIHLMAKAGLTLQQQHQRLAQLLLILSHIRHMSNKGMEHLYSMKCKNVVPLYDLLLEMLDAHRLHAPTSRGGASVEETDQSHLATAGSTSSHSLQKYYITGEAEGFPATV
Sequence of Thyrotropin-releasing hormone receptor (Homo sapiens) (P34981 whole entry, looked up): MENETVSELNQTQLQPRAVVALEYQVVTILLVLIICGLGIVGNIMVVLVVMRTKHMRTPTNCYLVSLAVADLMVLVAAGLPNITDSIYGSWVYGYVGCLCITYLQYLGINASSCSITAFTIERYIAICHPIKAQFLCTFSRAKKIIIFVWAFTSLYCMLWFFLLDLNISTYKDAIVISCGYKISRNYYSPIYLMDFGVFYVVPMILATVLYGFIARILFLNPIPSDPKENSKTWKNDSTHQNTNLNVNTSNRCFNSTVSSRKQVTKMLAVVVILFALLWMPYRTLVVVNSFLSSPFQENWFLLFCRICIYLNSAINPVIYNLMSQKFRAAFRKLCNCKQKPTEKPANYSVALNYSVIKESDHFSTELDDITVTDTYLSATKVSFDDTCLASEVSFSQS
Sequence of Androgen receptor (Homo sapiens) (P10275 whole entry, looked up): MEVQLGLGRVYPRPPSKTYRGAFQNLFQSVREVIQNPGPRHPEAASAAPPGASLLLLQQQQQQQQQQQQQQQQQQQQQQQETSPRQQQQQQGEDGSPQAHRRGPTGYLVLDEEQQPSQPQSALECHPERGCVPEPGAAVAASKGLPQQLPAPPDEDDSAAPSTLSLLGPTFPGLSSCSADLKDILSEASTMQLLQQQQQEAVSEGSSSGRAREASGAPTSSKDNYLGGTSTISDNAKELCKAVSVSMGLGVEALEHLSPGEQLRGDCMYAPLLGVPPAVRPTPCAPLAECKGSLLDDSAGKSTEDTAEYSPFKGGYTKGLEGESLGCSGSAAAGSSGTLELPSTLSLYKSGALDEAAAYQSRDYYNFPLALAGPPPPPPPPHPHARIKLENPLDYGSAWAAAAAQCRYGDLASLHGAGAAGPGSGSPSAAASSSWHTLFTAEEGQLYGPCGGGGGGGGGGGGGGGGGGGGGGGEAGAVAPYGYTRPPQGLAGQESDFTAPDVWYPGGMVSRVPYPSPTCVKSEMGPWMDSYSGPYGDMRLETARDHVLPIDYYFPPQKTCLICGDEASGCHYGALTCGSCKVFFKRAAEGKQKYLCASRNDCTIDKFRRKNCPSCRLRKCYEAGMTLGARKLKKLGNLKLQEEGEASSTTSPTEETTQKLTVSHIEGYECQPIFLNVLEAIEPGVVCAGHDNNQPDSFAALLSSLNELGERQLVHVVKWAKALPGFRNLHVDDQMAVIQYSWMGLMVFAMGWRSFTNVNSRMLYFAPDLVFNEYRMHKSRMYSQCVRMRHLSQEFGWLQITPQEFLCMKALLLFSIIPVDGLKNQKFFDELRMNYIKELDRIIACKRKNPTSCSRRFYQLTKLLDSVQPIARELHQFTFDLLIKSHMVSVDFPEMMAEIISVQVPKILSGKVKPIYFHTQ

In the case of Oc1c(Cl)cc(Cl)c(Cl)c1Cc1c(O)c(Cl)cc(Cl)c1Cl, the Potency [1] was 1.93 µM (active) and 1.54 µM (active), the outcome [2] was “inactive” and the Potency [3] was 8.61 µM (active) and 9.69 µM (active) and 9.44 µM (active). The Potency [4] was 60.9 µM (active) and 30.6 µM (active), the Potency [5] was “inactive” and the Potency [6] was 48.4 µM (active) and 34.4 µM (active) and inactive. The Potency [7] was “inactive”, the Potency [8] was “inactive” and the Potency [9] was 13.3 µM (active). The Potency [10] was 43.1 µM (active), the Potency [11] was “inactive” and the outcome [12] was “inactive”. For the same compound, the Potency [13] was 12 µM (active) and 26.9 µM (active) and the Potency [14] was 30.8 µM (active) and 34.7 µM (active) and inactive.
With CCC(=O)/C=C/C1C(C)=CCCC1(C)C (configuration not stated) the Potency [1] was “inactive”, the outcome [2] was “inactive” and the Potency [15] was “inactive”. For the same compound, the Potency [3] was “inactive”, the Potency [4] was “inactive” and the Potency [6] was “inactive”. The Potency [7] was “inactive”, the Potency [8] was “inactive” and the Potency [9] was “inactive”. For the same compound, the Potency [16] was “inactive”, the Potency [10] was “inactive” and the Potency [17] was “inactive”. The Potency [11] was “inactive”, the Potency [18] was “inactive” and the outcome [12] was “inactive”. For the same compound, the Potency [13] was “inactive” and the Potency [14] was “inactive”.
With CNCCC(Oc1ccc(C(F)(F)F)cc1)c1ccccc1 (configuration not stated) the Potency [1] was 15.2 µM (active), the outcome [2] was “inactive” and the Potency [3] was 53.8 µM (active) and 26.6 µM (active). The Potency [4] was 26.9 µM (active) and 13.3 µM (active), the Potency [6] was 24 µM (active) and 11.9 µM (active) and the Potency [7] was “inactive”. The Potency [8] was 67.7 µM (active) and inactive, the Potency [9] was “inactive” and the Potency [10] was 60.3 µM (active) and 29.8 µM (active). The Potency [17] was 30.2 µM (active) and 13.3 µM (active), the Potency [11] was “inactive” and the Potency [18] was “inactive”. The outcome [12] was “inactive”, the Potency [13] was “inactive” and the Potency [14] was “inactive”.
For O=C1Nc2ccccc2C1(c1ccc(O)cc1)c1ccc(O)cc1, the Potency [1] was 34.4 µM (active), the outcome [2] was “inactive” and the Potency [15] was 27.3 µM (active) and 18.8 µM (active). For the same compound, the Potency [4] was “inactive”, the Potency [6] was “inactive” and the Potency [19] was “inactive”. The Potency [7] was “inactive”, the Potency [8] was “inactive” and the Potency [9] was 1.37 µM (active) and 944 nM (active). The Potency [16] was “inactive”, the Potency [11] was “inactive” and the Potency [18] was “inactive”. The outcome [12] was “inactive”.
With CC(C(O)c1ccc(O)cc1)N1CCC(Cc2ccccc2)CC1 (configuration not stated) the Potency [1] was “inactive”, the outcome [2] was “inactive” and the Potency [15] was “inactive”. For the same compound, the Potency [3] was “inactive”, the Potency [4] was “inactive” and the Potency [6] was “inactive”. For the same compound, the Potency [19] was “inactive”, the Potency [9] was “inactive” and the Potency [20] was “inactive”. The Potency [10] was “inactive”, the Potency [11] was “inactive” and the outcome [12] was “inactive”. The Potency [13] was “inactive” and the Potency [14] was “inactive”.
With CCCOC(=O)c1cc(O)c(O)c(O)c1 the Potency [1] was 12.1 µM (active), the outcome [2] was “inactive” and the Potency [3] was “inactive”. The Potency [4] was “inactive”, the Potency [6] was “inactive” and the Potency [19] was “inactive”. For the same compound, the Potency [7] was “inactive”, the Potency [16] was “inactive” and the Potency [20] was “inactive”. For the same compound, the Potency [10] was “inactive”, the Potency [17] was “inactive” and the Potency [11] was “inactive”. The Potency [18] was “inactive” and the outcome [12] was “inactive”.
